PubChem BioAssay AID687001 (Broad Institute, 2013)
Measured potencies and affinities stand elsewhere.

Target: Protein S100-A4 (Homo sapiens) (UniProt P26447)
Experiment: human S100A4 peptide interaction inhibition curves – biochemical, fluorescence polarization, cherry-picked hits, dose response (AID 687001);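 note: 0% = DMSO neutral control wells and -100% = TFP positive control wells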
Details: FP, S100A4/TAMRA-myosin IIA peptide binding; series mostly up to 11 µM; activity change, negative = inhibition: at the top concentration;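 active = signal-lowering compounds whose fitted half-maximal concentration is at or below twice the top tested dose in every run; inconclusive = runs disagree, flat 30 to 70% inhibition, or poor curve fit; inactive = the rest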

Chain of Protein S100-A4 (Homo sapiens) (P26447 whole entry, looked up): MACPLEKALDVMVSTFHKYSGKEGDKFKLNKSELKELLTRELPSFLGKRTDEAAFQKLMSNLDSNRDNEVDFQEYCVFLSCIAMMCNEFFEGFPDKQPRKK

Activity change, negative = inhibition, inactive:
CN(C)CCCN(C(=O)c1ccc(S(=O)(=O)N2CCCCCC2)cc1)c1nc2cc3c(cc2s1)OCO3 -0.688%
COC(=O)CCC(C)C1CCC2C3CCC4CC(O)CCC4(C)C3=CC(=O)C12C (centres undefined) -0.405%
C#CCNCCS(=O)(=O)N(Cc1ccc(Br)cc1)[C@@H](CC(C)C)C(=O)O -1.51%
O=C1CN(Cc2ccc(F)cc2)C[C@@H]2[C@@H](c3ccc(-c4ccccc4F)cc3)[C@H](CO)N12 1.79%
COc1cccc(CC(NC(C)=O)C(=O)NC2CCN(S(=O)(=O)c3ccc(NC(C)=O)cc3)CC2)c1OC (centres undefined) -4.43%
Nc1cc(-c2ccncc2)c[nH]c1=O -2.72%
COc1ccc(CN(C)C(=O)Cc2ccc(S(=O)(=O)N3CCOCC3)s2)cc1OC -3.1%
Cc1ccc(S(=O)(=O)Nc2ccc3c(c2)C(=O)N([C@@H](C)CO)C[C@@H](C)[C@@H](CN(C)S(=O)(=O)c2cn(C)cn2)OCCCC[C@@H](C)O3)cc1 5.52%
CO[C@H]1CN(C)C(=O)c2cc(NC(C)=O)ccc2OC[C@H](C)N(Cc2ccccn2)C[C@H]1C -0.609%
COc1ccc2[nH]c3c(c2c1)CCN1C(=O)N([C@@H](C)C(=O)NCc2ccccc2)C(=O)[C@]31C 8.69%
COc1ccc(C)cc1NS(=O)(=O)c1ccc2c(c1)N(C)CCO2 -2.05%
O=S(=O)(CCS(=O)(=O)c1ccccc1)c1ccccc1 -3.72%
O=C(Nc1ccccc1)N1CCCCN2[C@H](CO)[C@H](c3ccc(C#Cc4ccccn4)cc3)[C@H]2C1 18.6%
CC(C)c1ccc(/C=N/n2c(COc3ccccc3)n[nH]c2=S)cc1 -2.63%
C[C@H]1CN([C@@H](C)CO)C(=O)c2cccc(NC(=O)C3CC3)c2O[C@@H]1CN(C)Cc1ccc2c(c1)OCO2 0.419%
CCCCn1c(N)c(N(CC)C(=O)CSCc2ccc(C)cc2)c(=O)[nH]c1=O -0.285%
C[C@H]1CCCCO[C@H](CN(C)C(=O)c2ccccc2)[C@@H](C)CN([C@@H](C)CO)C(=O)c2cc(NC(=O)NC3CCCCC3)ccc2O1 4.76%
Cc1ccc(NS(=O)(=O)c2ccc(-c3coc(C)n3)cc2)c(C)c1 -1.32%
CCOC(=O)c1cc(C)sc1/N=C/C1C(=O)CCCC1=O 1.94%
CCS(=O)(=O)Nc1ccc2c(c1)C(=O)N(C)C[C@@H](OC)[C@@H](C)CN(C(C)=O)[C@H](C)CO2 -0.437%
CNC[C@H]1Oc2c(NC(=O)Nc3ccc(C(F)(F)F)cc3)cccc2C(=O)N([C@@H](C)CO)C[C@H]1C 9.1%
CS(=O)(=O)Nc1cccc(C2=NN(C(=O)c3ccc(F)cc3)C(c3cccs3)C2)c1 (centres undefined) -0.791%
CCCNC(=O)Nc1ccc2c(c1)OC[C@@H](C)N(C(=O)C1CC1)C[C@H](C)[C@@H](OC)CN(C)C2=O 1.76%
Cc1noc(C)c1NC(=O)N[C@@H]1CC[C@H](CCNC(=O)C2CCOCC2)O[C@@H]1CO -0.084%
Nc1nc(SCC(=O)c2ccc(Cl)cc2)c2ncn(C3OC(CO)C(O)C3O)c2n1 (centres undefined) -1.28%
C[C@@H]1CN([C@H](C)CO)S(=O)(=O)c2ccc(C#CCN(C)C)cc2O[C@@H]1CN(C)CC1CC1 5.41%
CCCNC(=O)[C@@H]1[C@@H](CO)[C@@H]2Cn3c(cccc3=O)[C@H]1N2CCC(F)(F)F -3.13%
Cc1[nH]c(C)c(S(=O)(=O)N2CCN(c3ccccc3F)CC2)c1C(=O)N1CCCCC1 -2.64%
CCOc1cc(/C=C2\CCCc3c2nc2ccccc2c3C(=O)O)ccc1OC -0.831%
CCn1c(=S)sc2c(=O)n(CC(=O)Nc3ccc(C(C)=O)cc3)c(C)nc21 17.8%
COC(=O)C(c1ccccc1)C(CC(=O)c1ccccc1)c1ccccc1 (centres undefined) -2.72%
Nc1cnccc1C(=O)O -26.8%
COC(=O)c1ccc(Oc2nc(SC)nc(N(C)C)n2)cc1 -29.3%
CCOCCn1ccc2c(OCC(=O)Nc3ccccc3OC)cccc2c1=O -2.76%
O=S(=O)(NCCN1CCOCC1)c1ccc(-c2ccc(S(=O)(=O)NCCN3CCOCC3)cc2)cc1 -2.5%
CN(C)C(=O)c1cccc(-c2ccc3c(c2)[C@H]2[C@H](CCN2C(=O)C2CC2)[C@@H](CO)N3)c1 2.78%
O=C(Nc1nnc([C@H]2C[C@H](O)[C@@H](CO)O2)s1)c1cccc(Oc2ccccc2)c1 8.33%
CC=Cc1ccc2n(c1=O)C[C@H]1[C@H](CO)[C@@H](C(=O)NCC3CC3)[C@@H]2N1Cc1cccnc1 (mixture of isomers) 1.13%
O=C(CCC1CCN(C(=O)c2ccco2)CC1)NCc1ccc(F)cc1 -0.754%
